This passage reports PBM binding z-score results from the supplement of paper PMC6555819.

The subject of one assay is RARb homodimer (NR concentration 270 nM). Put plainly: PBM binding z-score (relative to random genomic background probes); higher = stronger binding; sequences stand for … in GC…GCGATTGACAGCGTAGAATGAAGG
In outline: (§1)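 Binding z-scores were set against random background probes. The data came from custom Agilent 4×180K protein-binding microarrays carrying double-stranded probes with 34-nt variable regions, incubated 1 h with ligand-free nuclear receptor dimers. Partner-specific antibodies detected binding, and scanned fluorescence was regression-normalized.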
On to CCGACTGGGGAAAAGGTTACCATACTCAGTACGA, for which the PBM binding z-score came to 1.79.
The sequence CAAACGAGGGCATGAGTTGATAGCAAATGCCGAT returned a PBM binding z-score of 0.782.
Still for that read-out and setting: next, TTACCAAAGTGAGCTGAGGTCGTTGATCCAACTC: 0.526; TCGAGTAGGTTAGTGGCATTCAGAATGGCGTCGA: -0.183.
In turn, CCAGACAGGTGAGAAGGTAATTCAGCCTCGATTA had a PBM binding z-score of 0.446.
Same read-out and setting: next, CGTCCAAGGTCAGCAGGTCAGTGTAAGCGACGTG: 5.08; GCAGACAGGTGAAACGAAGGTAACTCAGGGTGGC: 0.36.
For the sequence GCGATTGGGGCATCAGCAGGTTACCATAACTTAA, the PBM binding z-score was 0.917.
Sequence CCTTACGGGTCACTCCGGGTTATAGCATCGGAGT had a PBM binding z-score of 2.96.
Take CCTAGCAGGCCTATCTGGGTCACTCAAGGCTTGA: the PBM binding z-score was 1.68.
The sequence ACTCGGAGCACAAAGGTCAGAGCTACGCCAGTGA yielded a PBM binding z-score of 4.45.
The sequence AGAGTGAGGTTAAGATCAGGGAAACAGAATACAT registered a PBM binding z-score of 1.46.
Still for that read-out and setting: as for CAAACTAGGTCGCGAAAGGTCAAAGTCGAATGAC, the figure is 5.22.
The sequence CAAACTAGGTCTAAGGTCAAAGTCGAGCCAACCA gave a PBM binding z-score of 4.24.
As for GATACAGGGTCAAGGCCAGAGTTCGCGTATTGAT, the PBM binding z-score worked out at 4.11.
In turn, CCTACTAGGCCACGAAAGGTCATTGATTCAGTGA came in with a PBM binding z-score of 4.71.
AGAATGAGGTTAAGATCAGGGACACAGAATACAT gave a PBM binding z-score of 1.6.
TCTTGTAGATCTAGCAGGTTAAGAAAGCCTGAGT: the PBM binding z-score amounted to 0.195.
With CCGAGTAGGTTATAGGGCATTCAGGCAACGGTGA, the PBM binding z-score is 1.33.
TAGCCTAGGTCTTTCAGGGGCCAGTATAGAAAGC registered a PBM binding z-score of 0.423.
Turning to CCTGGTAGGTCAATGGTCAGCTAAAGCAGCTCGC, the PBM binding z-score is 2.92.
The same measure, in the same setting: next, CCTACTGTGCCAAGGTCATTGATCAGTCAAAGCA: 3.73; TCTCGTTGGTCAAAGGTCACACACTCGAAATGCG: 5.23; TAGCCTAGGTCATTGGGCCACTATAGTACGCATC: 3.11.
As for TAGCCTAGGTCATTCAGTGGCCAGTATAGAAAGC, the PBM binding z-score was 2.59.
In turn, TGAATGAGGTTATAAGATGAGGGAACGTTGCAAA displayed a PBM binding z-score of 0.278.
Still for that read-out and setting: next, CAAACTAGGCCAAAGGTCAAAGTCGAGCCAACCA: 4.89; GCAGGCAGGTGAAACGCAGGTAACTCAGGGTGGC: -0.0937.
CTCGAAAGGTCGGTTGAGGTTAGTATACGGATAA had a PBM binding z-score of 2.64.
Same read-out and setting: as for CCAACTAGGTCAAGGACAGTGAATCTCCGCACGC, the figure is 3.18; as for CCGACTGGGGCATAAAGGTTACCATACCATCCGG, 2.16.
On to ACTAGTTGGTCAGCTGAGGTCAGACACAATTCGG, for which the PBM binding z-score worked out at 3.88.
The same measure, in the same setting: next, AGTCAAAGTTCATCTAGGTACCGTAAGATATGCT: 3.72; CCGACAGGGGCAAAGGTTACCATACTCAGTACGA: 2.32; CCTATTGGGCCATTCAGAGGTCATTGATCATATG: 4.13.
CCTATTAGTTGACCCTAAGGGCAACCGAAGCTCG: the PBM binding z-score came to 3.48.
In turn, AGTCAAAGTTCCCTAGGTAACGTAAGATTCAGCT gave a PBM binding z-score of 0.045.
With TGTAGCAGGCCAGAGGGTCACTCAAGAGGTACGG, the PBM binding z-score was 2.85.
With TAGCCTTGGTCAGATCGGGCCAGTATACGCTATA, the PBM binding z-score is -0.204.
ATCCCTAGGTAAAGTTCAGTGAAAGATCGATAGA yielded a PBM binding z-score of 2.36.

Another assay has as its system RARg:RXRa (NR concentration 270 nM, RXRa partner concentration 90 nM). Described as above. A digest of the protocol:
as §1
On to CCGACTGGGGAAAAGGTTACCATACTCAGTACGA, for which the PBM binding z-score was found to be 1.37.
On to CAAACGAGGGCATGAGTTGATAGCAAATGCCGAT, for which the PBM binding z-score is 1.53.
Same read-out and setting: as for TTACCAAAGTGAGCTGAGGTCGTTGATCCAACTC, the figure is 0.117; as for TCGAGTAGGTTAGTGGCATTCAGAATGGCGTCGA, -0.478; as for CCAGACAGGTGAGAAGGTAATTCAGCCTCGATTA, 0.488.
Take CGTCCAAGGTCAGCAGGTCAGTGTAAGCGACGTG: the PBM binding z-score worked out at 6.34.
GCAGACAGGTGAAACGAAGGTAACTCAGGGTGGC gave a PBM binding z-score of 1.1.
Consider GCGATTGGGGCATCAGCAGGTTACCATAACTTAA, for which the PBM binding z-score turned out to be 0.779.
Still for that read-out and setting: next, CCTTACGGGTCACTCCGGGTTATAGCATCGGAGT: 4.46.
As for CCTAGCAGGCCTATCTGGGTCACTCAAGGCTTGA, the PBM binding z-score stood at 0.716.
Take ACTCGGAGCACAAAGGTCAGAGCTACGCCAGTGA: the PBM binding z-score was 5.16.
Same read-out and setting: next, AGAGTGAGGTTAAGATCAGGGAAACAGAATACAT: 2.28.
As for CAAACTAGGTCGCGAAAGGTCAAAGTCGAATGAC, the PBM binding z-score stood at 6.69.
Take CAAACTAGGTCTAAGGTCAAAGTCGAGCCAACCA: the PBM binding z-score worked out at 4.86.
GATACAGGGTCAAGGCCAGAGTTCGCGTATTGAT showed a PBM binding z-score of 5.64.
In turn, CCTACTAGGCCACGAAAGGTCATTGATTCAGTGA registered a PBM binding z-score of 4.9.
AGAATGAGGTTAAGATCAGGGACACAGAATACAT yielded a PBM binding z-score of 2.36.
Same read-out and setting: next, TCTTGTAGATCTAGCAGGTTAAGAAAGCCTGAGT: -0.205; CCGAGTAGGTTATAGGGCATTCAGGCAACGGTGA: 0.821.
TAGCCTAGGTCTTTCAGGGGCCAGTATAGAAAGC: the PBM binding z-score worked out at 0.873.
Consider CCTGGTAGGTCAATGGTCAGCTAAAGCAGCTCGC, for which the PBM binding z-score was found to be 3.75.
Regarding CCTACTGTGCCAAGGTCATTGATCAGTCAAAGCA, the PBM binding z-score was 3.88.
Same read-out and setting: as for TCTCGTTGGTCAAAGGTCACACACTCGAAATGCG, the figure is 7.05; as for TAGCCTAGGTCATTGGGCCACTATAGTACGCATC, 3.84; as for TAGCCTAGGTCATTCAGTGGCCAGTATAGAAAGC, 4.43.
In the case of TGAATGAGGTTATAAGATGAGGGAACGTTGCAAA, the PBM binding z-score stood at 1.31.
As for CAAACTAGGCCAAAGGTCAAAGTCGAGCCAACCA, the PBM binding z-score turned out to be 6.83.
Sequence GCAGGCAGGTGAAACGCAGGTAACTCAGGGTGGC gave a PBM binding z-score of 0.946.
Same read-out and setting: next, CTCGAAAGGTCGGTTGAGGTTAGTATACGGATAA: 3.18; CCAACTAGGTCAAGGACAGTGAATCTCCGCACGC: 3.66.
As to CCGACTGGGGCATAAAGGTTACCATACCATCCGG, the PBM binding z-score was determined as 1.92.
ACTAGTTGGTCAGCTGAGGTCAGACACAATTCGG yielded a PBM binding z-score of 2.85.
On to AGTCAAAGTTCATCTAGGTACCGTAAGATATGCT, for which the PBM binding z-score was 5.39.
On to CCGACAGGGGCAAAGGTTACCATACTCAGTACGA, for which the PBM binding z-score was 3.95.
Sequence CCTATTGGGCCATTCAGAGGTCATTGATCATATG displayed a PBM binding z-score of 4.69.
Still for that read-out and setting: as for CCTATTAGTTGACCCTAAGGGCAACCGAAGCTCG, the figure is 4.12.
Take AGTCAAAGTTCCCTAGGTAACGTAAGATTCAGCT: the PBM binding z-score worked out at 0.0675.
Take TGTAGCAGGCCAGAGGGTCACTCAAGAGGTACGG: the PBM binding z-score is 2.8.
Consider TAGCCTTGGTCAGATCGGGCCAGTATACGCTATA, for which the PBM binding z-score was -0.284.
On the same count and under the same terms, as for ATCCCTAGGTAAAGTTCAGTGAAAGATCGATAGA, the figure is 1.81.
